# Bioassay records: PubChem, National Center for Advancing Translational Sciences (NCATS)
# A selection: hits, their analogues and other compounds. The true share with any hit is near 19%.
# DT40 TDP1 CPT – growth inhibition of DT40 Tdp1-/-;hTDP1 cells with camptothecin (screen for TDP1 inhibitors); 420,000 compounds, 12% hits; chicken DT40 Tdp1-/-;hTDP1 cells + 20 nM CPT, ATP luminescence, 48 h; Potency, µM (titrated, usually from 46.2 µM), for the others: top-dose activity change, negative = growth inhibition, usual class: inhibitors; further: potency means the concentration at half of the fitted maximal effect; nearly all actives have a fitted effect of over 55% in size
#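 Cell growth measured by CellTiter-Glo luminescence after a minimum 48 h, 37 C compound exposure with 20 nM CPT in Tdp1-knockout DT40 cells stably expressing hTDP1, seeded 400/well; qHTS titration format.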
# HT1080NT lethal – kills 2HG-producing HT-1080-NT fibrosarcoma cells | AID 686970 | Potency, µM (series often up to 46.1 µM), for the others: top-dose activity, negative = less viability, actives largely listed as cytotoxic | HT-1080-NT fibrosarcoma viability, CellTiter-Glo ATP luminescence, 48 h | 360,000 compounds, 1.6% hits;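 further: NT is the 2HG producing partner of a matched IDH1 knockdown line; potency means the concentration at half of the fitted maximal effect; 0% = DMSO-treated cells and -100% = media-only wells without cells; nearly all actives have a fitted effect of over 55% in size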
#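 Fibrosarcoma NT cells, 750 per well in 5% FBS RPMI, were exposed to compound for 48 hours. Viability: CellTiter-Glo luminescence.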
# IL-1B inflam inh – inflammasome signaling inhibition, IL-1 beta readout | THP-1 LPS/ATP IL-1B secretion, AlphaLISA, 16 h; stronger effect = lower value | activity change, % at 57.5 µM | 360,000 compounds, 4.7% hits; in the data active means activity change below about -50%; inconclusive means mostly about -30% to -49%
#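 THP-1 cells pretreated 1 hr with compounds (up to 57.5 uM final), then stimulated with LPS (250 ng/mL final) plus ATP (1.25 mM final); secreted IL-1B measured by AlphaLISA after 16 hr, decreased signal indicating inhibition.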
# HT1080 IDH1KD tx – HT-1080 IDH1 knockdown cell toxicity (counter line); Potency, µM (top dose mostly 46.1 µM), inactives show at the top dose activity, negative = toxicity, most hits filed as cytotoxic; 360,000 compounds, 2% hits; HT-1080 IDH1 knockdown viability, ATP luminescence, 48 h;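 further: potency means the concentration at half of the fitted maximal effect; 0% = DMSO wells and -100% = cell-free medium wells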
#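 IDH1KD HT-1080 cells, 750/well, RPMI + 5% FBS; compound pinned after 2 h settling; 48 h, 37 °C; CellTiter-Glo luminescence; % activity normalised to DMSO and no-cell wells; curves fitted, classed by r2 and efficacy.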
# DT40 TDP1 no CPT – qHTS for Inhibitors of human tyrosyl-DNA phosphodiesterase 1 (TDP1): qHTS in cells in absence of CPT; 420,000 compounds, 15% hits; Potency, µM (doses to about 46.2 µM), inactives show at the highest dose activity change, negative = growth inhibition, actives largely listed as inhibitors; DT40 Tdp1-/- hTDP1 cells, no CPT, ATP luminescence, 48 h; further: potency means the concentration at half of the fitted maximal effect; nearly all actives have a fitted effect of over 55% in size
#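 Cells were dispensed at 400 per well, compounds added by pin tool, plates incubated ≥48 hr at 37 °C, then CellTiter-Glo added for 30 min at room temperature before luminescence reading. Line: DT40 Tdp1-/- complemented with hTDP1; camptothecin omitted.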
# An asterisk follows results filed as active; ? = inconclusive; . = not tested or not shown; [ ] = dose if it differs, or a comment. Unless noted, the call rests on the fitted dose curve; in most records, active means well fitted curve in the direction sought with a large enough effect; inconclusive means small, poorly fitted or top-dose-only effect, or another doubt; inactive means no such curve, though single readings can be large; an effect the other way counts as inactive or inconclusive. Unless noted, on the % scale 0 is the no-effect control and ±100 the full control effect.
SMILES,DT40 TDP1 CPT,HT1080NT lethal,IL-1B inflam inh,HT1080 IDH1KD tx,DT40 TDP1 no CPT
CCOc1ccc(S(=O)(=O)N2CCC(C(=O)NCc3ccccc3CN3CCCC3)CC2)cc1,-17%,2%[9.24 µM],0,-2%,-12%
O=S(=O)(c1ccc2ncsc2c1)N1CCN(c2nc(-c3cccs3)nc3ccccc23)CC1,5%,16%,.,18%,?
CCc1ccc2oc(C(=O)NCc3ccncc3)c(C)c2c1,18µM*,1%,-66*,-7%,15µM*
COCC(=O)Nc1c(C(=O)Nc2ccc3c(c2)OCO3)oc2ccccc12,?,4%,30,-1%,?
COC(=O)C1=C(C)NC(=O)NC1c1ccc(N2CCC(c3ccccc3)=N2)cc1 (configuration not stated),?,-25%,-69*,?,?
COc1cccc(Cn2c(=S)[nH]c3ccc(N4CCOCC4)cc3c2=O)c1,-15%,-23%,24,-22%,-10%
c1ccc(-c2nc(NCc3cccnc3)c3ccccc3n2)cc1,1%,-29%,?,?,-16%
CC1CN(C(=O)/C=C/c2ccc([N+](=O)[O-])s2)CC(C)O1 (configuration not stated),?,?,-23,?,15µM*
CCOc1ccccc1CNC(=O)CCCn1ccc2cc(S(=O)(=O)N3CCCC3)ccc21,23µM*,-26%,5,-7%,21µM*
CC(=O)C1(O)C(C)CC2C3CC(F)C4(O)CC(O)CCC4(C)C3CCC21C (configuration not stated),-6%,1%,9,-1%,-18%
O=[N+]([O-])c1cc(-n2cccc2)ccc1N1CCOCC1,5%,8%,-14,13%,?
Cc1cc2c3nonc3ccc2n1-c1ccccc1,-11%,1%,10,-22%,?
N=C(N1CCCc2ccccc21)N1CCCc2ccccc21,16µM*,?,-14,?,21µM*
Cc1cccc(NC(=O)CCc2c(C)nc3nc(CNC(=O)c4cccc(F)c4)nn3c2C)c1,-15%,.,.,.,-27%
COCc1cccc(-c2csc(C(O)c3cccc(OC)c3)n2)c1 (configuration not stated),18µM*,1%,-18,-19%,?
c1ccc2c(N3CCCCCC3)nc(CN3CCCCC3c3nccs3)nc2c1 (configuration not stated),-4%[9.04 µM],.,.,.,?
COc1ccc2[nH]cc(CCNC(=O)Nc3cc(C)cc(C)c3)c2c1,-4%,.,.,.,-3%
C[C@@H]1CN([C@H](C)CO)C(=O)CCCn2nncc2CO[C@H]1CN(C)S(=O)(=O)c1ccccc1F,-10%,-2%,-19,1%,-6%
O=c1c2ccccc2nc(/C=C/c2cc(Br)ccc2O)n1CCO,?,-13%,-98*,-17%,15µM*
Nc1cc(=O)[nH]c(SCC(=O)NC2CCCCCCC2)n1,-12%,-5%,9,-3%,-9%
COc1cc(C=NNc2ccccc2)ccc1OC(=O)c1ccccc1,?,?,0,?,18µM*
Cc1nc2c(c3c1[nH]c1ccccc13)C(O)CC(C)(C)C2 (configuration not stated),18µM*,0%,-11,-1%,?
CSc1ncccc1C(=O)Nc1ccc(S(=O)(=O)N2CCCC2)cc1,-3%,-7%,-12,0%,-10%
Cc1cccc(CC(=O)NCCc2csc(-c3ccc(C(F)(F)F)cc3)n2)c1,16µM*,.,.,.,15µM*
CCOC(=O)C1CCN(c2nc3c(S(=O)(=O)c4ccccc4)nnn3c3ccsc23)CC1,15µM*,.,.,.,21µM*
SMILES,DT40 TDP1 CPT,HT1080NT lethal,IL-1B inflam inh,HT1080 IDH1KD tx,DT40 TDP1 no CPT
O=C(NCCCNc1ccc(C(F)(F)F)cc1[N+](=O)[O-])c1ccc(F)cc1,16µM*,2%,0,-2%,23µM*
COc1ccc(S(=O)(=O)N2CCN(C(=O)CCSc3ccccc3)CC2)cc1,12µM*,-3%,-4,-8%,?
CCCc1cc(-c2nc(-c3ccc(Cl)cc3)cs2)ccn1,18µM*,-12%,15,0%,18µM*
Cc1sc2c(c1C)c(=O)n(CCc1ccccc1)c(=O)n2Cc1ccc(F)cc1,?,.,.,.,18µM*
CCOC(=O)C[n+]1cccc(Br)c1,-7%,.,.,.,-3%
CC(C)c1ccc(NC2=CC(=O)CC(C)(C)C2)cc1,-4%,16%,-11,-3%,-16%
CC1(C)CC(=O)C2=C(C1)NC1=C(C(=O)c3ccccc31)C2c1ccc(Cl)cc1 (configuration not stated),?,-14%,-54*,18µM*,?
Cc1ccc(Cn2c(CNC(=O)c3cccc(C)c3)nc3ccccc32)cc1,-20%,.,.,.,?
CC(=O)COC(=O)C1=NN(c2ccccc2)C(=O)CC1,-1%,8%,5,14%,-2%
O=C(Nc1ccc(Cl)cn1)c1ccc(-c2ccc(Cl)c(Cl)c2)o1,-13%,20%,-3,21%,-22%
O=C(NCCCN1CCOCC1)c1cc(-c2cccs2)on1,-20%,?,19,11µM*,?
Cc1ccn2c(Nc3c(C)cccc3C)c(-c3ccc(Cl)s3)nc2c1,13µM*,.,.,.,18µM*
COc1ccc(NC(=O)c2oc3ccc(S(=O)(=O)N4CCC5(CC4)OCCO5)cc3c2C)cc1,16µM*,?,-19,-28%,?
CCc1noc(C)c1C(=O)OC(C)C(=O)c1c(C)[nH]c2ccccc12 (configuration not stated),16µM*,-12%,-6,-18%,?
COc1ccccc1Nc1nn2c(=O)c3ccc(C(=O)NC4CCCCC4)cc3nc2s1,2.3µM*,.,.,.,3.7µM*
Nc1nc(Nc2cccc(Cl)c2)n[nH]1,?,3%,-5,14%,-9%
COc1ccc(NS(=O)(=O)c2ccc(NC(=S)NC(=O)/C=C/c3ccccc3)cc2)nn1,12µM*,4%,-61*,0%,16µM*
COC(=O)N1C(=O)[C@](Cc2ccccc2)(c2ccccc2)N1C(=O)OC,13µM*,0%,-103*,-2%,12µM*
